Results reported in PubChem BioAssay (EPA / NIEHS).
Results filed as inconclusive are left out. Activity calls are given as the source filed them. The calls were made as follows: active = hit-call score of the fitted dose curve at least 0.9, where 1 is the maximum; inconclusive = response in the unintended direction; inactive = score below 0.9.

Biological target: human Peroxisome Proliferator-activated Receptor delta (PPARd), PPARD (gene 5467) (UniProt Q03181)
Test: ATG_PPARd_TRANS: Attagene TRANS-FACTORIAL HepG2 Assay for human Peroxisome Proliferator-activated Receptor delta (PPARd) (AID 2283002)
Procedure: ATG_TRANS is a cell-based, multiplexed-readout assay that uses HepG2, a human liver cell line, with measurements taken at 24 hours after chemical dosing in a 24-well plate.ATG_PPARd_TRANS is one of 30 assay component(s) measured or calculated from the ATG_TRANS assay. It is designed to make measurements of mRNA induction, a form of inducible reporter, as detected with fluorescence intensity signals by Reverse transcription polymerase chain reaction (RT-PCR) and Capillary electrophoresis technology.Data from the assay component ATG_PPARd_TRANS was analyzed into 1 assay endpoint. This assay endpoint, ATG_PPARd_TRANS, was analyzed in the positive analysis fitting direction relative to DMSO as the negative control and baseline of activity. Using a type of inducible reporter, measures of mRNA for gain-of-signal activity can be used to understand the reporter gene at the transcription factor-level as they relate to the gene PPARD. Furthermore, this assay endpoint can be referred to as a primary readout, because this assay has produced multiple assay endpoints where this one serves a reporter gene function. To generalize the intended target to other relatable targets, this assay endpoint is annotated to the nuclear receptor intended target family, where the subfamily is non-steroidal.
Human liver HepG2 cells are transiently transfected with multiple reporter transcription units (MRTUs) in 6-well plates using FuGene 6 reagent (Roche; 3 ml FuGene/1 mg DNA). The MRTU constructs are regulated by a cis-regulating element (promoter). […] A major difference between the CIS and TRANS system is that in CIS activities of endogenous TFs are measured, whereas the TRANS assay evaluates changes in activities of exogenous, chimeric NR-Gal4 proteins. […] At the end of 24 hour incubation, total RNA was isolated using TriZol reagent (Invitrogen). The isolated RNA is then reverse-transcribed using oligo(dT) primer and Mo-MLV reverse transcriptase (Invitrogen) with DNAse I (Ambion) treatment for 30 min. The one-tenth of the produced cDNA was amplified by PCR using Taq DNA polymerase (Invitrogen) and two reporter sequence-specific primers. The PCR products were fluorescently labeled by primer extension with 6-arboxyfluorescein (6-FAM) 5'-labeled reporter sequence-specific primer (2 min at 95 C, 20 s at 68 C and 10 min at 72 C) and these products were digested with 5U of HpaI (New England Biolabs) for 2h at 37 C. The fragments were purified using Qiaquick PCR columns (Qiagen), analyzed on an ABI 3130xL genetic analyzer (Applied Biosystems) with peak positions identified by using a set of X-rhodamine (ROX)-labeled MapMarker1000 molecular weight standards (BioVentures). The raw capillary electrophoresis data was processed using Attagraph software (Attagene).

human Peroxisome Proliferator-activated Receptor delta (PPARd), PPARD (gene 5467), sequence (Q03181 whole entry, looked up): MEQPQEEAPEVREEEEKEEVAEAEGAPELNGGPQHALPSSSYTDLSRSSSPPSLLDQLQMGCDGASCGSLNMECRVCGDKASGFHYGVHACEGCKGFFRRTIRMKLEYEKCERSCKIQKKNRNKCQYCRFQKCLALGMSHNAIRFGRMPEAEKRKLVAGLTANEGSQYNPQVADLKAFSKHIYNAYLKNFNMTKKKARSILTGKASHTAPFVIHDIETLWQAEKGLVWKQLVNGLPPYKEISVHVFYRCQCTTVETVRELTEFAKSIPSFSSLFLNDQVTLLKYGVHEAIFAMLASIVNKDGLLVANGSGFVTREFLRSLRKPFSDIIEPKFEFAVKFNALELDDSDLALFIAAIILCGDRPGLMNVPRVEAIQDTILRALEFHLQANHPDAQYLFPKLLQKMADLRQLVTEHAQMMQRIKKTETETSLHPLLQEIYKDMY

| Structure (SMILES) | outcome |
| --- | --- |
| C1CCC(C2CCCCC2)CC1 | inactive |
| O=C/C(Cl)=C(/Cl)C(=O)O | inactive |
| C=CCOC(F)(C(F)(F)F)C(F)(F)F | inactive |
| O=NN1CCOCC1 | inactive |
| Cc1cc(C(C)(C)c2ccc(O)c(C)c2)ccc1O | inactive |
| C=CCOC(N)=O | inactive |
| CCOc1cc(C=O)ccc1O | inactive |
| O=C(NC(=O)c1c(F)cccc1F)Nc1cc(Cl)c(Oc2ncc(C(F)(F)F)cc2Cl)c(Cl)c1 | inactive |
| Nc1ccc(Br)cc1 | inactive |
| CC(C)[N+](=O)[O-] | inactive |
| C[CH2][Hg][S]c1ccccc1C(=O)O | inactive |
| COC(=O)c1cc(Oc2ccc(Cl)cc2Cl)ccc1[N+](=O)[O-] | inactive |
| Oc1c(Cl)cc(Cl)cc1Cl | inactive |
| CN(C)CCN(C)C | inactive |
| CC(F)(F)CC(F)(F)F | inactive |
| OC(c1ccc(Cl)cc1)(c1ccc(Cl)cc1)c1cccnc1 | inactive |
| Clc1cccc(Cl)c1 | inactive |
| CCOC(=O)CCN(SN(C)C(=O)Oc1cccc2c1OC(C)(C)C2)C(C)C | inactive |
| COP(=S)(OC)Oc1cc(Cl)c(I)cc1Cl | inactive |
| Oc1ccc(Cc2ccc(O)cc2)cc1 | inactive |

| Structure (SMILES) | outcome |
| --- | --- |
| CC(C)C(C)(N)C#N (stereo not given) | inactive |
| CCCCN(CCCCO)N=O | inactive |
| OC(Cc1ccccc1Cl)(Cn1[nH]cnc1=S)C1(Cl)CC1 (stereo not given) | inactive |
| CCC[CH2][Sn]([Cl])([Cl])[CH2]CCC | inactive |
| C=CC(=O)[O][Sn]([CH2]CCC)([CH2]CCC)[CH2]CCC | inactive |
| CC(C)(c1ccccc1)c1cc(-n2nc3ccccc3n2)c(O)c(C(C)(C)c2ccccc2)c1 | inactive |
| Nc1ccc(-c2ccccc2)cc1 | inactive |
| CCCCOC(C)=O | inactive |
| COC(=O)Nc1cccc(OC(=O)Nc2cccc(C)c2)c1 | inactive |
| CC(C=O)Cc1ccc2c(c1)OCO2 (stereo not given) | inactive |
| CCOP(=S)(OCC)O/N=C(\C#N)c1ccccc1 | inactive |
| O=C1c2ccccc2C(=O)C1C(=O)C(c1ccccc1)c1ccc(Cl)cc1 (stereo not given) | inactive |
| COc1ccc([N+](=O)[O-])cc1O | inactive |
| CCCCOP(=O)(CCCC)OCCCC | inactive |
| CC(C)(C)c1ccccc1O | inactive |
| CC(C)=CC1C(C(=O)OCc2cccc(Oc3ccccc3)c2)C1(C)C (stereo not given) | inactive |
| Cc1cc(Cl)ccc1OC(C)C(=O)O (stereo not given) | inactive |
| Nc1ncn[nH]1 | inactive |
| O=S1(=O)OC(c2cc(Br)c(O)c(Br)c2)(c2cc(Br)c(O)c(Br)c2)c2ccccc21 | inactive |
| CC1(C)[C@H](/C=C2\CCSC2=O)[C@@H]1C(=O)OCc1coc(Cc2ccccc2)c1 | inactive |
